# Assay results: the supplement of paper PMC12339681
# Where a name gives a salt, the structure may show the parent alone.
# System: PBMC-derived induced microglia-like cells (piMGLC)
# Experiment: synaptosome phagocytic index relative to DMSO control (fraction of DMSO); higher = more phagocytosis
# Details: concentration: 10 uM (2 uM for compounds listed in Table S2); pretreatment time: 24 h; assay time: 3 h
# Description: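 PBMC-derived induced microglia-like cells (piMGLCs) in 96-well plates were pretreated for 24 h with CNS-penetrant library compounds (MedChemExpress HY-L028), mostly at 10 uM; Table S2 lists 9 compounds at 2 uM. pHrodo-Red-labelled human iPSC-neuron synaptosomes (3 ug/well) were then added for 3 h, and cells were fixed and imaged by confocal microscopy. Phagocytic index (synaptosome area / cell count, CellProfiler) is a mean over 3 replicate wells on different plates, normalized to the DMSO control. Compounds leaving <10% of DMSO cell count were marked toxic and given no value.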
row,SMILES,synaptosome phagocytic index
1,CC/C(=C(/CC)c1ccc(O)cc1)c1ccc(O)cc1 [Diethylstilbestrol],0.638
2,CC(=O)N1CCc2c(c(N3CCCc4cc(-c5cnn(C)c5)c(C(F)F)cc43)nn2C2CCOCC2)C1,0.59
3,CC(C(=O)O)c1ccc(-c2ccccc2)c(F)c1 (stereo not given) [Flurbiprofen],0.64
4,COc1cc2ncnc(Nc3ccc(F)c(Cl)c3)c2cc1OCCCN1CCOCC1 [Gefitinib],1.24
5,Cc1ccc(Nc2nccc(N(C)c3ccc4c(C)n(C)nc4c3)n2)cc1S(N)(=O)=O [Pazopanib_(Hydrochloride)],0.523
6,N#Cc1ccc(COC[C@H]2O[C@@H](n3c(NCc4ccc(Cl)c(Cl)c4)nc4c(N)ncnc43)[C@H](O)[C@@H]2O)cc1,0.479
7,COC[C@@H](c1ccc(C(F)(F)F)cc1)N1CCN(C2(C)CCN(C(=O)c3c(C)ncnc3C)CC2)C[C@@H]1C [Vicriviroc_(maleate)],0.947
8,NC(=O)c1cnccn1 [Pyrazinamide],1.21
9,C#Cc1cccc(Nc2ncnc3cc(OCCOC)c(OCCOC)cc23)c1 [Erlotinib_(Hydrochloride)],0.391
10,CCN(CC)CC(=O)Nc1c(C)cccc1C [Lidocaine_(hydrochloride)],0.925
11,N[C@@H](CC(=O)O)C(=O)O [L-Aspartic_acid],0.871
12,CCc1nn(CCCN2CCN(c3cccc(Cl)c3)CC2)c(=O)n1CCOc1ccccc1 [Nefazodone_(hydrochloride)],1.37
13,CCN(C(=O)c1c(O)c2c(Cl)cccc2n(C)c1=O)c1ccccc1 [Laquinimod],0.888
14,O=C1Cc2cc(CCN3CCN(c4nsc5ccccc45)CC3)c(Cl)cc2N1 [Ziprasidone_(hydrochloride_monohydrate)],0.51
15,CCOCc1cc(OC)c(-c2ccc(C[C@H](NC(=O)c3c(F)cccc3F)C(=O)O)cc2)c(OC)c1 [Firategrast],0.931
16,Cc1nc(N)nc(N)c1-c1ccc(Cl)c(Cl)c1 [Metoprine],1.25
17,NC(=O)c1ccc(I)c([N+](=O)[O-])c1 [Iniparib],0.96
18,CC(C)(O/N=C(\C(=O)N[C@@H]1C(=O)N2C(C(=O)[O-])=C(C[n+]3ccccc3)CS[C@H]12)c1csc(N)n1)C(=O)O [Ceftazidime],1.05
19,Cc1ccccc1C(OCCN(C)C)c1ccccc1 (stereo not given) [Orphenadrine_(citrate)],1.23
20,CCN(CC)C(=O)C1(c2ccccc2)CC1CN (stereo not given) [Milnacipran_(hydrochloride)],1.35

row,SMILES,synaptosome phagocytic index
1,CCCCCCCCCC(=O)OCCN1CCN(CCCN2c3ccccc3Sc3ccc(C(F)(F)F)cc32)CC1 [Fluphenazine_decanoate],1.03
2,N#Cc1ccc2[nH]cc(CCCCN3CCN(c4ccc5oc(C(N)=O)cc5c4)CC3)c2c1 [Vilazodone],0.195
3,CC[C@]1(O)C[C@H]2CN(CCc3c([nH]c4ccccc34)[C@@](C(=O)OC)(c3cc4c(cc3OC)N(C=O)[C@H]3[C@@](O)(C(=O)OC)[C@H](OC(C)=O)[C@]5(CC)C=CCN6CC[C@]43[C@@H]65)C2)C1 [Vincristine_(sulfate)],1.04
4,CCCc1nc(C)c2c(O)nc(-c3cc(S(=O)(=O)N4CCN(CC)CC4)ccc3OCC)nn12 [Vardenafil_(hydrochloride)],1.16
5,CCc1cc(Nc2nc(-c3ccc(-n4cnc(C)c4)c(F)c3)cs2)c(C)cc1C,0.666
6,O=C(c1ccccc1)c1ccc2n1CCC2C(=O)O (stereo not given) [Ketorolac_(tromethamine_salt)],0.874
7,C[C@@H](O[C@H]1OCCN(Cc2n[nH]c(=O)[nH]2)[C@H]1c1ccc(F)cc1)c1cc(C(F)(F)F)cc(C(F)(F)F)c1 [Aprepitant],1.02
8,NC(=O)N1c2ccccc2C=Cc2ccccc21 [Carbamazepine],0.865
9,CNS(=O)(=O)Cc1ccc2[nH]cc(CCN(C)C)c2c1 [Sumatriptan_(succinate)],0.992
10,CC(C)(Sc1cc(C(C)(C)C)c(O)c(C(C)(C)C)c1)Sc1cc(C(C)(C)C)c(O)c(C(C)(C)C)c1 [Probucol],0.859
11,Nc1cc(C(F)(F)F)c(-c2cc(N3CCOCC3)nc(N3CCOCC3)n2)cn1 [Buparlisib],1.13
12,OC(CN1CCN(c2cccc(Cl)c2)CC1)C(c1ccccc1)c1ccccc1 (stereo not given),1.01
13,Oc1cc(-c2nc(-c3ccccc3)[nH]c2-c2ccncc2)ccc1Cl,0.229
14,COc1cc2nc(C3CC3)nc(N3CCN(c4ccccc4OC)CC3)c2cc1OC,0.0572
15,CCc1c(C)[nH]c2c1C(=O)C(CN1CCOCC1)CC2 (stereo not given) [Molindone_(hydrochloride)],0.64
16,CN1CC[C@H](c2c(O)cc(O)c3c(=O)cc(-c4ccccc4Cl)oc23)[C@H](O)C1 [Flavopiridol],0.936
17,Nc1cc(C(F)F)c(-c2nc(N3C4CCC3COC4)nc(N3C4CCC3COC4)n2)cn1,0.347
18,CCc1cc2c(cc1-c1cnn(CC(=O)N(C)C)c1)C(C)(C)c1[nH]c3cc(C#N)ccc3c1C2=O,0.394
19,CN(C)CCOC(C)(c1ccccc1)c1ccccn1 (stereo not given) [Doxylamine_(succinate)],0.833
20,CCc1cc2c(cc1N1CCC(N3CCOCC3)CC1)C(C)(C)c1[nH]c3cc(C#N)ccc3c1C2=O [Alectinib_(Hydrochloride)],0.192
